This is part of a sample that, as a whole, favours compounds with a hit. Of some 83,000 tested, about 20% had one in any assay.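 Step 1: grow cells in 96-well plates. Step 2: add test compound at a single concentration. Step 3: incubate 48 h. Step 4: record percent growth.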 A number with no mark means an inactive call. Activity calls are given as the source filed them. Rule for the calls: active = growth percent below 10; inactive = the rest.

This experiment relates to MDA-MB-468 breast. Description: NCI-60 one-dose screen, 48 h (100 = growth as untreated, 0 = no growth, -100 = all killed). The settings on record: 10 µM unless noted.
Regarding `COc1cc(C(=O)Nc2ccc(-c3nc4ccccc4[nH]3)cc2)cc(OC)c1OC`, the growth is 6.62% (active).

In the case of `Cc1ccc(-n2cc(/C=N/NC(=O)c3ccncc3)c(-c3ccc(S(C)(=O)=O)cc3)n2)cc1`, the growth is 100%.

Consider `COC(=O)[C@]12CCC(C)(C)C[C@H]1[C@H]1/C(=N/OCCc3nn[nH]n3)C[C@@H]3[C@@]4(C)CC[C@H](OC(C)=O)C(C)(C)[C@@H]4CC[C@@]3(C)[C@]1(C)CC2`, for which the growth was 17.3%.

As for `C=C(C)[C@@H]1CC[C@]2(C(N)=O)CC[C@]3(C)[C@H](CC[C@@H]4[C@@]5(C)CC[C@H](O)C(C)(C)[C@@H]5CC[C@]43C)[C@@H]12`, the growth is -56% [100 µM] (active).

`CC1=C(C)C(=O)C(Nc2ccc3c(c2)OCCO3)=C(Br)C1=O`: the growth is 28.1%.

As for `COC(=O)C1OC1c1cc([N+](=O)[O-])ccc1OC` (stereo not given), the growth was 76.2%.

With `CC(=O)C1=C(O)C=C2Oc3c(C(=O)/C=C/c4cc(C(F)(F)F)cc(C(F)(F)F)c4)c(O)c(C)c(O)c3[C@]2(C)C1=O`, the growth was -69.3% (active).

On to `COc1ccc([C@@H]2[C@@H](O)C(=O)N2c2cc(OC)c(OC)c(OC)c2)cc1F`, for which the growth is -3.08% (active).

Regarding `C=C1CC[C@@H]2[C@](C)(COC(C)=O)[C@H](OC(C)=O)CC[C@@]2(C)[C@@H]1CC(Nc1ccc(S(=O)(=O)Nc2cc(C)on2)cc1)C1=CCOC1=O` (stereo not given in full), the growth was 3.23% (active).

`COc1ccc(/C=C(/C(=O)N2CCN(Cc3ccccc3)CC2)c2cc(OC)c(OC)c(OC)c2)cc1O`: the growth is 20.4%.

For `Nc1nc(-c2cccc([N+](=O)[O-])c2)c(N=Nc2cccc(Cl)c2)s1`, the growth is 11.5%.

Consider `CSc1nc2c(c(=O)n1C)C(c1ccccc1)C1=C(N2)/C(=C/c2ccccc2)CCC1` (stereo not given), for which the growth is 34.7%.

Regarding `C/C(=N\O)c1ccc(Cl)cc1`, the growth is 108%.

As to `Nc1ccc(S(=O)(=O)Nc2ccnn2-c2ccccc2)cc1`, the growth was 107%.

`Cc1cc(C(=O)c2ccccc2)cc(C)c1O`: the growth is 111%.

For `CC(=O)O[C@H]1C(=O)[C@@]2(C)[C@H]([C@H](OC(=O)c3ccccc3)[C@]3(O)C[C@H](OC(=O)[C@H](OC(=O)CCC(=O)OC4CCC(S/N=C(N)/N=C(\N)N(C)C)CC4)[C@@H](NC(=O)c4ccccc4)c4ccccc4)C(C)=C1C3(C)C)[C@]1(OC(C)=O)CO[C@@H]1C[C@@H]2O` (stereo not given in full), the growth was -6.44% (active).

`COc1ccc(/C=C2\CN(C(=O)CCN3CCC(=NO)CC3)C/C(=C\c3ccc(OC)cc3)C2=O)cc1`: the growth was -27.5% (active).

Turning to `N#Cc1c(Nc2ccc(F)cc2)n[nH]c1-c1cccs1`, the growth was 98.4%.

Take `CCCCCN(CCCCC)C(=O)C(CCC(=O)O)NC(=O)c1ccc(Cl)c(Cl)c1` (stereo not given): the growth is 106%.

Consider `Cc1c(N2CCCCC2)[nH]c2ccccc12`, for which the growth is 121%.

In the case of `CC(=O)c1nnn(-c2c(C(=O)n3nc(C)cc3C)sc(=S)n2-c2ccccc2)c1C`, the growth is 96.8%.

On to `O=C(COc1cccc(/C=C2\Cc3ccc(Cl)cc3C2=O)c1)Nc1nccs1`, for which the growth is 21.9%.

With `Oc1cccc2ccc(-c3nnc(SCc4ccc(O)c5ncccc45)o3)nc12`, the growth was 0.74% (active).

With `CO[C@H]1/C=C/C=C/C=C/C[C@H](OC(=O)[C@@H](C)NC(=O)C2CCCCC2)[C@H](C)[C@@H](O)/C(C)=C\CCC2=CC(=O)C=C(NC(=O)C1)C2=O`, the growth is -40.9% (active).

As for `Cc1[nH]c(-c2ccc3cc[nH]c3c2)c2c1C(=O)CCCC2`, the growth was 15.8%.

For the compound `Cc1nc2ccc(-n3c(-c4ccc(Cl)cc4)nc4ccccc4c3=O)cc2n1Cc1ccccc1`, the growth was 77.6%.

Regarding `O=S(=O)(NCCCNc1nccc(-c2c(-c3ccc(F)c(O)c3)nc3occn23)n1)c1ccccc1`, the growth is 94.8%.

Regarding `O=C(/C(=C/c1ccc([N+](=O)[O-])cc1)SCc1ccc(F)cc1)c1ccc(Cl)cc1`, the growth was 76.4%.

For `O=[N+]([O-])c1ccccc1S(=O)c1ccccc1[N+](=O)[O-]`, the growth is 40.1%.

`COc1ccc(-c2oc3cc(O)cc(O)c3c(=O)c2OC)cc1O`: the growth is -3.48% (active).

Regarding `O=C(NNC(=S)Nc1ccccc1)c1ccncc1`, the growth was 122%.

For `CCCCCCCCCCCCCCCCCN`, the growth was 101%.

As for `O=C(CSc1nc2c(n1Nc1ccccc1)-c1ccccc1SC2)Nc1nccs1`, the growth was 104%.

As for `CCN(CC)CCNc1c(C)cc(CO)c(Cl)c1C`, the growth is -8.33% (active).

On to `N#Cc1c(-c2ccccc2)nc(SCC(=O)N2CCN(c3ccccc3)CC2)[nH]c1=O`, for which the growth is 106%.

Consider `CCN1C(=O)N(CC)C2Nn3c(s/c(=C4\C(=O)N(C5CCCC5)c5ccccc54)c3=O)=NC21` (stereo not given), for which the growth is 11%.

With `COC(=O)Nc1ccc(NC(=O)OC)cc1`, the growth is 97.3%.

On to `O=C(Nc1ccc(-n2cc(-c3ccncc3)c(-c3ccc(Cl)c(O)c3)n2)cc1)c1ccc(Cl)c(Cl)c1`, for which the growth was 54.2%.

As for `CN(C)CCNc1cccc2sc3ccc(O)cc3c(=O)c12`, the growth is 28.1%.

In the case of `C#CCOCC1CN(C)C(=O)O1` (stereo not given), the growth was 118%.

(Values after PubChem BioAssay (NCI).)
